Laboratory results from PubChem BioAssay.
Values joined by “and” are separate entries in the source; they are usually repeats but may differ in a detail not shown here. Equal entries are not always repeated. Active and inactive are the calls of the source.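 The calls were made as follows, unless noted: active = compounds whose cell count with miR-34 switched on is under 0.7 times the count with it off; inactive = the rest.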

What was measured:
[1] = stimulators of nuclear beta-catenin in C2C12, primary screen, imaging, WNT3A-conditioned medium, mouse C2C12, NPC library (AID 1117326; in the data active = nuclear beta-catenin stimulation mostly above about 4.2%, no sharp cut-off; inactive = mostly below about 10%; also: reference of the scale not given here); conditions: stronger effect = higher value
[2] = stimulators of insulin release from INS-1E, primary screen, cell-based, 5 mM glucose, NPC library (AID 1117329;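 active = compound raises insulin release from rat beta cells at 5 mM glucose, no numeric limit stated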; also: reference of the scale not given here); conditions: rat INS-1E insulin secretion, at 10 µM, stronger effect = higher value
[3] = growth inhibition of GSK3B-pretreated HCT116 cells – cell-based, CellTiter-Glo, 0.2 to 20 µM (AID 1117336;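 active = compounds lowering colon cancer cell viability after pretreatment blocking the GSK3B kinase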); conditions: HCT116 viability after GSK3B inhibitor, at 20 µM, stronger effect = higher value
[4] = inhibition of endothelial tube formation, primary screen, imaging, VEGF stimulated, CD31 staining, tube area, NPC library (AID 1117340;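 active = compound that reduces growth-factor-driven endothelial tube area in a mixed cell culture, no cutoff stated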); conditions: VEGF-stimulated ADSC/ECFC co-culture, at 10 µM, stronger effect = higher value
[5] = glucagon-like peptide 1 release enhancers, primary assay, NCI-H716 cell line, NPC library (AID 1117341;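 active = compound raises GLP1 secretion from the human gut endocrine cells, with no numeric limit stated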; also: reference of the scale not given here); conditions: NCI-H716 cells, at 10 µM, stronger effect = higher value
[6] = HCT116 colon cancer cell growth inhibition, primary screen, CellTiter-Glo luminescence, NPC library (AID 1117342;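 active = compounds that lower survival of HCT116 colon cancer cells in the luminescence readout, no numeric limit stated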); conditions: at 20 µM (top of the series)
[7] = CellTiter-Glo luminescent readout of SW480 viability loss, NPC library primary (AID 1117343;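 active = compounds that lower viability of the colon cancer cells in the luminescence readout, with no numeric limit stated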); conditions: CellTiter-Glo luminescence; at 20 µM (top of the series) unless noted
[8] = decreased DLD-1 cellular survival, CellTiter-Glo luminescent readout, NPC compound collection, primary HTS (AID 1117346;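 active = compounds that lower survival of DLD-1 colon cancer cells in the luminescence readout, no cutoff given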); conditions: DLD-1 viability, CellTiter-Glo luminescence; at 20 µM (top of the series)
[9] = sensitizers of A549 cells to miR-34 induction, primary screen, imaging, A549 dox-inducible miR-34, nuclei and caspase counts (AID 1347080); conditions: A549 miR-34 inducible, Hoechst nuclei count, 48 h
[10] = survival rescue of mitochondrial mutant cells in low glucose, primary screen, MELAS cybrids, Rieske KO mouse fibroblasts, CellTiter-Glo (AID 1508586;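 active = mean z-score across replicates of 1.96 or higher in either the MELAS or the Rieske mutant cell line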;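 also: z relative to plate mean and SD of compound and empty wells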)
[11] = liver-stage malaria parasite growth inhibition, primary screen, cell-based, HepG2, luciferase luminescence, HepG2 viability (AID 624349; in the data active = parasite load remaining mostly below about 12%, no sharp cut-off; inactive = mostly above about 10%;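 also: 100% = mean of DMSO negative control wells on the same plate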); conditions: P. berghei liver stage in HepG2, luciferase luminescence, concentration not given here; parasite load remaining: stronger effect = lower value; viability: measured here: HepG2 viability without parasites
[12] = phospholipid biosynthesis inhibitors in animal cells, primary screen, cell-based, LOPAC library, screen 4 (AID 1347384; call rule not given here); conditions: phospholipid biosynthesis inhibition screen, at 10 µM
[13] = viability rescue of complex I mutant cybrids, primary screen, cell-based, galactose medium, ATP luminescence (AID 1645843;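 active = z-score of at least 1.8 in each of two replicates, scored against plate mean and spread of sample wells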;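 also: positive z means more ATP and so rescue of galactose-driven cybrid death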); conditions: complex I mutant cybrid cells, 72 h, stronger effect = higher value
[14] = stronger effect = lower value, cell number ratio, induced over uninduced
[15] = measured here: relative caspase fold change +Dox/-Dox
[16] = measured here: total cells with miR-34 induction, stronger effect = lower value
[17] = measured here: total cells without miR-34 induction
[18] = MELAS cybrid survival, CellTiter-Glo 48 h, stronger effect = higher value
[19] = Rieske KO mouse fibroblast survival, CellTiter-Glo 72 h

Row | SMILES | nuclear beta-catenin stimulation ([1]; at 10 µM) | nuclear beta-catenin stimulation ([1]; stimulation, at 2 µM) | insulin secretion stimulation [2] | viability decrease [3] | tube area decrease [4] | GLP1 secretion stimulation [5] | inhibition of viability [6] | viability decrease (inhibition) [7] | viability decrease (inhibition) [8] | fold change [9, 14] | fold change [9, 15] | cell count [9, 16] | cell count [9, 17] | z-score [10, 18] | z-score [10, 19] | parasite load remaining [11] | viability [11] | outcome [12] | z-score [13]
1 | CC1=C(C(=O)OC(C)C)C(c2cccc([N+](=O)[O-])c2)C(C(=O)OC2CN(C(c3ccccc3)c3ccccc3)C2)=C(N)N1 (stereo not given) | -2% (inactive) | 2.2% | 5.2% (inactive) | 111% (active) | 109% (active) | 40.3% (active) | 113% (active) | 133% (active) | 102% (active) | 0.933 (inactive) | 0.636 | 7560 | 8100 | -0.296 (inactive) | -0.252 |  |  |  | 
2 | COC(=O)C(c1ccccc1Cl)N1CCc2sccc2C1 (stereo not given) | 0.3% (inactive) | -0.7% | 1.9% (inactive) | 30.5% (inactive) | 1.2% (inactive) | 3.9% (inactive) | 52.7% (active) | 18.6% (inactive) | 48.7% (inactive) | 0.927 (inactive) | 0.912 | 7680 | 8290 | -0.416 (inactive) | 0.984 |  |  |  | 
3 | CC(=O)[C@@]1(O)CC[C@H]2[C@@H]3CCC4=CC(=O)CC[C@]4(C)[C@H]3CC[C@@]21C | 1.2% (inactive) | 2.3% | 0.95% (inactive) | 14.3% (inactive) | -5.3% (inactive) | 2% (inactive) | 20.1% (inactive) | 10.2% (inactive) | -4.1% (inactive) | 0.967 (inactive) and 0.853 (inactive) | 1.72 and 1.68 | 8400 and 8890 | 8690 and 10400 | -0.428 (inactive) | 0.151 | 0.96% (inactive) | 66% | inactive | -0.055 (inactive) and -1.24 (inactive)
4 | COC(=O)[C@@H](N)Cc1ccc(O)c(O)c1 | 6.9% (inactive) | 0% | -2.6% (inactive) | 22% (inactive) | 1.4% (inactive) | 5.5% (inactive) | 8.3% (inactive) | 64.7% (active) | 15.2% (inactive) | 0.967 (inactive) | 1.36 | 9830 | 10200 |  |  |  |  | inactive | -1.02 (inactive)
5 | CC(C)(C)c1ccc(C(=O)CCCN2CCC(OC(c3ccccc3)c3ccccc3)CC2)cc1 | 0.6% (inactive) | 11.9% | 1% (inactive) | 111% (active) | 102% (active) | 6% (inactive) | 114% (active) | 133% (active) | 101% (active) | 1.42 (inactive) | 0.93 | 1290 | 913 |  |  |  |  | inactive | -0.865 (inactive)
6 | COc1ccc(CCN(C)CCCC(C#N)(c2cc(OC)c(OC)c(OC)c2)C(C)C)cc1OC (stereo not given) | 1% (inactive) | 0.7% | 0.45% (inactive) | -1.5% (inactive) | 6.2% (inactive) | 5.2% (inactive) | 18.9% (inactive) | 22% (inactive) | 4.6% (inactive) | 1.02 (inactive) and 0.953 (inactive) | 0.481 and 1.24 | 9650 and 5610 | 9490 and 5880 |  |  |  |  | inactive | -0.635 (inactive)
7 | CCN1CCc2nc(N)oc2CC1 | -1.7% (inactive) | 0.3% | 0.4% (inactive) | 2.7% (inactive) | 1.7% (inactive) | -1.2% (inactive) | 5.2% (inactive) | -29.1% (inactive) | -18% (inactive) | 1.02 (inactive) | 1.71 | 10300 | 10100 |  |  |  |  | inactive | 0.29 (inactive)
8 | NC(=O)c1cn(Cc2c(F)cccc2F)nn1 | 0.5% (inactive) | 2.9% | -2.7% (inactive) | -3.55% (inactive) | -8.7% (inactive) | -0.1% (inactive) | 18.7% (inactive) | 11.5% (inactive) | 5.25% (inactive) | 1.05 (inactive) and 0.933 (inactive) | 0.739 and 0.557 | 10500 and 8320 | 10000 and 8930 | -0.0452 (inactive) | -0.156 |  |  | inactive | 0.155 (inactive)
9 | COc1cc(C)c(C=CC(C)=CC=CC(C)=CC(=O)O)c(C)c1C | 1% (inactive) | 1.9% | 2.8% (inactive) | 61.5% (active) | 45.4% (active) | -3.9% (inactive) | 52.1% (active) | 70.9% (active) | 78.6% (active) | 0.847 (inactive) | 1.06 | 6840 | 8080 | -0.108 (inactive) | 0.793 |  |  |  | 
10 | CC(C=CC=C(C)C=CC1=C(C)CCCC1(C)C)=CC=CC=C(C)C=CC=C(C)C=CC1=C(C)CCCC1(C)C | 1.5% (inactive) | 1.5% | 3.2% (inactive) | -39.2% (inactive) | 5.4% (inactive) | 5.7% (inactive) | 1.37% (inactive) | 19.1% (inactive) | 3.2% (inactive) | 0.877 (inactive) | 0.984 | 7760 | 8840 | -0.304 (inactive) | 0.553 |  |  |  | 
11 | CCCCc1ncc(/C=C(\Cc2cccs2)C(=O)O)n1Cc1ccc(C(=O)O)cc1 | 0.4% (inactive) | 12.2% | 2.05% (inactive) | 9.7% (inactive) | -11.7% (inactive) | -2.1% (inactive) | 0% (inactive) | -13.7% (inactive) | -4.6% (inactive) | 1.04 (inactive) and 0.815 (inactive) | 0.751 and 0.591 | 10200 and 8890 | 9790 and 10900 | 0.334 (inactive) | -0.876 | 50.8% (inactive) | 110% | inactive | 0.525 (inactive) and 0.34 (inactive)
